# Results from PubChem BioAssay (NCATS).
# Inconclusive results are not listed. A call without a number means that no potency is given here. Active and inactive are the calls of the source. Calls come from the whole dose curve; as a rule, active = well fitted inhibition curve with a large enough effect in the signal ratio, with a control signal flat (not every such curve was filed as active); inconclusive = small, poorly fitted or top-dose-only effect, or effect the other way, or a change in a side signal; inactive = flat fitted curve, though single readings scatter; the % refers to the signal ratio.
# Target: Glucocorticoid receptor (Homo sapiens) (UniProt P04150)
# Experiment: qHTS assay for small molecule antagonists of glucocorticoid receptor signaling (AID 588533)
# Details: HeLa MMTV-bla, GRE beta-lactamase ratio, antagonist mode, 18 h; series mostly up to 76.8 µM
# Source text: NIH Chemical Genomics Center [NCGC] U.S. Environmental Protection Agency [EPA] National Institutes of Environmental Health Sciences [NIEHS] National Toxicology Program [NTP] NCGC Assay Overview The Glucocorticoid receptor (GR), a nuclear receptor subfamily member and its natural ligands includes […] etc. The GR is a validated drug target for inflammation. GR ligands such as dexamethasone are clinically available as anti-inflammatory drugs. Glucocorticoids implicate a role in carbohydrate, protein and lipid metabolisms and programmed cell death. They are also a component of many chemotherapy regimens for the treatment of leukemias, lymphomas, and myelomas because of their role in the induction of apoptosis.
# NCGC Assay Protocol Summary Using a beta-lactamase reporter-gene under control of glucocorticoid response element (GRE), a cell-based assay [CellSensor MMTV-bla HeLa cell line assay developed by Invitrogen] was used to measure GR ligands signaling. CellSensor MMTV-bla HeLa cells were used with assay medium containing 1% charcoal/dextran treated FBS, 0.1 mM NEAA, 1 mM sodium pyruvate and 25mM HEPES. The assay was performed in clear bottom black Greiner 1536-well plates. Library compounds were measured for their ability to inhibit the reporter gene activity. Compounds were screened in a titration series in 1536-well format. […] Data was normalized relative to Dexamethasone control (2 nM, 100%), and DMSO only wells (basal, 0%). Concentration-response titration points for each compound were fitted to the Hill equation yielding concentrations of half-maximal inhibition (IC50) and maximal response (efficacy) values. qHTS protocol for GR beta-lactamase assay in antagonist mode [Step] [Parameter] [Value] [Description] 1. Reagent; 5 uL; 1500 cells/well 2. Incubation; 37 C for 3-5 hrs 3. Compounds; 23 nL; 0.59 nM to 92 uM 4. […] Agonist (Stimulator); 1uL; Dexamethasone at 2 nM (final) concentration 6. Incubation; 37 C for 18 hrs 7. Detection reagent; 1 uL of CCF4-dye 8. Incubation; RT for 2 hrs 9. Detection; Fluorescence; Envision plate reader
# Sequence of Glucocorticoid receptor (Homo sapiens) (P04150 whole entry, looked up): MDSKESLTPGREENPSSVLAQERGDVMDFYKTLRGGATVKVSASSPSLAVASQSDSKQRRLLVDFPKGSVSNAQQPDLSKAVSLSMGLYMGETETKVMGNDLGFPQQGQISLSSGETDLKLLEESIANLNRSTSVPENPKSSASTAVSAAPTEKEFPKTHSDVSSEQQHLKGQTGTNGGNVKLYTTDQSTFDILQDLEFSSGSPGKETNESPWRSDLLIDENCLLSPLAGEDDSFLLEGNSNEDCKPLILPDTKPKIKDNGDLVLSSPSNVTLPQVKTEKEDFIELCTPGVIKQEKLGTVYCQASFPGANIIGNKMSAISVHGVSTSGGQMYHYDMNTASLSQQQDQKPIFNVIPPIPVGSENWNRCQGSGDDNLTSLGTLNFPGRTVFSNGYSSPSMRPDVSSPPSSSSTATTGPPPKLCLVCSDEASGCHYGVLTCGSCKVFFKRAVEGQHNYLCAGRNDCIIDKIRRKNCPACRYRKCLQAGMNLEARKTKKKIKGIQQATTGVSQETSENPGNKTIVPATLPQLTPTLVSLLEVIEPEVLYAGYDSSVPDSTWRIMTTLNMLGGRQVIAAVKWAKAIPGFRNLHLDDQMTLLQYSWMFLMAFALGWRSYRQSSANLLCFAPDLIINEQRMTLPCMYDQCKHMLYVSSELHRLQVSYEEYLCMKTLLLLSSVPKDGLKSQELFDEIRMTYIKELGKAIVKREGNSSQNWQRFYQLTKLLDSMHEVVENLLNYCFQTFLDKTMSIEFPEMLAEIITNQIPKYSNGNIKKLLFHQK
row,SMILES,Potency
1,COP(=O)(OC)Oc1nc(Cl)c(Cl)cc1Cl,inactive
2,CCS(=O)(=O)c1cccnc1S(=O)(=O)NC(=O)Nc1nc(OC)cc(OC)n1,inactive
3,CCOC(=O)COc1cc(-c2nn(C)c(OC(F)F)c2Cl)c(F)cc1Cl,inactive
4,c1cc(OCC2CO2)cc(OCC2CO2)c1 (stereo not given),inactive
5,C=CC(=O)NCO,inactive
6,CC(C)(c1ccccc1)c1cc(-n2nc3ccccc3n2)c(O)c(C(C)(C)c2ccccc2)c1,inactive
7,FC(F)C(F)(F)OCC(Cn1cncn1)c1ccc(Cl)cc1Cl (stereo not given),inactive
8,CCNc1nc(Cl)nc(NC(C)(C)C)n1,inactive
9,CC(C)[C@@H](Nc1ccc(C(F)(F)F)cc1Cl)C(=O)OC(C#N)c1cccc(Oc2ccccc2)c1 (stereo not given in full),inactive
10,CC(C)(C)C(=O)[C@@H](Oc1ccc(Cl)cc1)n1cncn1,inactive
11,CCCCC(O)(Cn1cncn1)c1ccc(Cl)cc1Cl (stereo not given),inactive
12,CCC[CH2][Sn](=[O])[CH2]CCC,inactive
13,CNC(=O)O/N=C/C(C)(C)S(C)(=O)=O,inactive
14,CCNP(=S)(OC)O/C(C)=C/C(=O)OC(C)C (stereo not given),inactive
15,Clc1ccc(C(Cl)(Cl)Cl)cc1,inactive
16,[Ga]#[As],inactive
17,O=S(=O)(c1ccc(O)cc1)c1ccc(O)cc1,inactive
18,O=c1[nH]c2ccccc2c(=O)o1,inactive
19,O=P(Oc1ccccc1)(Oc1ccccc1)Oc1ccccc1,inactive
20,CNC(=S)S,inactive

row,SMILES,Potency
1,Cc1cc(C)nc(Nc2ccccc2)n1,inactive
2,Nc1ccccc1C(=O)OCCc1ccccc1,inactive
3,CCOP(=S)(OCC)SCSP(=S)(OCC)OCC,inactive
4,O=[N+]([O-])Nc1nccn1Cc1ccc(Cl)nc1,inactive
5,CCOP(=S)(NC(C)C)Oc1ccccc1C(=O)OC(C)C (stereo not given),inactive
6,COP(=S)(OC)Oc1ccc([N+](=O)[O-])c(C)c1,inactive
7,CCOP(=O)(NC(C)C)Oc1ccc(S(C)(=O)=O)c(C)c1 (stereo not given),inactive
8,CNC(=O)Oc1ccc(N(C)C)c(C)c1,inactive
9,Clc1ccc([C@]2(Cn3cncn3)C[C@H](Br)CO2)c(Cl)c1,inactive
10,CCCN(CCOc1c(Cl)cc(Cl)cc1Cl)C(=O)n1ccnc1,inactive
11,Brc1ccc(Oc2ccccc2)cc1,inactive
12,CC(C)COP(=O)(OCC(C)C)OCC(C)C,inactive
13,C1=Cc2cccc3cccc1c23,inactive
14,Oc1ccc(C2(c3ccc(O)cc3)c3ccccc3-c3ccccc32)cc1,44.7 µM (active)
15,CCOP(=O)(OCC)SCS(=O)(=O)C(C)(C)C,inactive
16,Cn1cc(-c2ccccc2)c(=O)c(-c2cccc(C(F)(F)F)c2)c1,inactive
17,CCCCOCCOC(C)=O,inactive
18,CCCCCCCCCCCCN(C)C,inactive
19,CCc1cc(C)cc(CC)c1-c1c(OC(=O)C(C)(C)C)n2n(c1=O)CCOCC2,inactive
20,COc1cc(OC)nc(NC(=O)NS(=O)(=O)c2cc(NC=O)ccc2C(=O)N(C)C)n1,inactive
